hgDAF-12 ag: activates the H. glycines DAF-12 receptor ligand-binding domain. actives 1.8% (n = 370,000). HEK293 GAL4-hgDAF12 UAS-luciferase reporter, agonist luminescence; normalized to butyrate control. activation, % at 6.8 µM;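 active = activation above a cutoff set at the mean of all screened compounds plus 3 SD, cut at about 10% in these data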;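 note: 0% = DMSO wells and 100% = sodium butyrate wells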
hcDAF-12 act: activates DAF-12 receptor from parasite H. contortus; actives 1.4% (n = 370,000); activation, % at 6.8 µM; HEK293 hcDAF-12 lit1-tk-luc reporter, luminescence; 0% DMSO, 100% Δ7-dafachronic acid;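 active = activation above the mean of all tested compounds plus 3 SD, cut at about 5.5% in these data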;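 note: 100% = response to 3 µM Δ7-dafachronic acid high control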
ssDAF-12 act: activators of S. stercoralis DAF-12 nuclear receptor; HEK293 ssDAF-12/GRIP1 lit1-tk-luc reporter, luminescence; % of 3 µM dafachronic acid response; activation, % at 6.8 µM; actives 1% (n = 370,000); AID 652126;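 active = activation above the mean over all tested compounds plus 3 SD, cut at about 0.9% in these data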;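 note: 0% = DMSO-only wells and 100% = 3 µM delta7-dafachronic acid wells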
esBAF inh: inhibitors of esBAF chromatin remodeling in mouse ES cells; Bmi1-luciferase knock-in reporter, 24 h; 100% = twice the neutral-well signal; actives 2% (n = 350,000); reporter increase, % at 12.5 µM; in the data active = activation above about 40%; inconclusive = no clear call, values can overlap the other calls;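 note: 0% = median of the plate's neutral control wells and 100% = double that signal; a rise in the Bmi1 reporter signal indicates esBAF inhibition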
Wnt bcat act: Wnt/beta-catenin pathway activation | Wnt/beta-catenin reporter cell assay, activator, plate reader | activation, % at 9.35 µM | actives 1.2% (n = 300,000); in the data active = activation above about 30%, passing the limit was not always enough; inconclusive = no clear call, values can overlap the other calls;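 note: 0% = neutral control wells and 100% = positive control wells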
DAX1 inh: blocks DAX1 repression of SF-1 activated StAR promoter; HEK293T StAR-luciferase reporter, SF-1/DAX-1 repression relief; inhibition, % at 6.8 µM; actives 1.1% (n = 370,000); AID 652010;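 active = inhibition above the mean over all tested compounds plus 3 SD, cut at about 3.6% in these data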;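 note: 0% = DAX-1 cells with DMSO and 100% = cells lacking DAX-1 with DMSO; higher inhibition means more luminescence from relief of DAX-1 repression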
* = called active by the depositor; u = inconclusive; x = no result given. Hits are enriched below; roughly 4.2% of the tested compounds scored in any of these assays.

SMILES	hgDAF-12 ag	hcDAF-12 act	ssDAF-12 act	esBAF inh	Wnt bcat act	DAX1 inh
COc1ccc2[nH]c(S(=O)Cc3ncc(C)c(OC)c3C)nc2c1 (stereo not given)	-4	3	0	17	13	0
c1ccc(-c2nc3c4ccccc4ccn3c2CC2CCCCC2)cc1	6	5.6*	1	x	3	1
CCC(=O)Nc1ccc2c(c1)C(=O)N(C)C[C@H](OC)[C@H](C)CN(Cc1ccccc1)[C@@H](C)CO2	x	x	x	1	x	x
CC1CCCCC1NC(=O)COc1ccccc1C#N (stereo not given)	6	0	-1	53*	8	1
CCCn1c(-c2ccc[nH]c2=O)nc2cc(C)c(C)cc21	8	3	1.1*	x	62*	3
COc1ccc(S(=O)(=O)N(C)C[C@H]2OCCCC[C@H](C)Oc3ccc(NC(=O)Nc4cccc5ccccc45)cc3C(=O)N([C@H](C)CO)C[C@H]2C)cc1	x	x	x	4	x	x
CC(C)=CCc1c(O)cc2c(=O)c3ccc(O)cc3oc2c1O	2	1	-1	59*	-2	-1
COc1ccc(-c2csc(-c3cccnc3)n2)cc1C	7	2	-1	51*	10	3
Cc1cc(=O)oc2cc(NC(=O)c3ccccc3Cl)ccc12	13*	3	0	x	u	1
C[C@@H]1CN([C@H](C)CO)C(=O)c2cc(NC(=O)Nc3ccc4c(c3)OCO4)ccc2O[C@@H]1CN(C)C(=O)Nc1ccccc1	x	x	x	-3	x	x
CC(C)(C)c1ccc(S(=O)(=O)NCC(=O)Nc2ccc(-c3nc4ccccc4s3)cc2)cc1	4	0	-1	53*	x	1
O=C(Nc1ccc2c(c1)OCO2)Nc1ccccn1	12*	2	0	x	55*	2
CC(C)CN(C(=O)COC(=O)CCc1nc2ccccc2s1)c1c(N)n(Cc2ccccc2)c(=O)[nH]c1=O	1	2	-1	-1	-2	3.7*
COc1ccc(OCc2cc(C(=O)NC(C)c3cnn(C)c3)no2)c(Cl)c1 (stereo not given)	4	1	-1	54*	25	0
COc1cc(/C=N/O)ccc1Oc1ccc([N+](=O)[O-])cc1[N+](=O)[O-]	1	-3	-2	6	36*	-1
C[C@@H]1CN([C@@H](C)CO)C(=O)c2cc(C3=CCCCC3)cnc2O[C@@H]1CN(C)Cc1ccccn1	x	x	x	2	x	x
O=C(c1cccs1)N(CCN1CCCCC1)CC1CCCN(C2CCCC2)C1 (stereo not given)	8	3	0.9*	24	6	0
CC(=O)c1cccc(OCc2cc(C(=O)N(C)CCc3ccccn3)no2)c1	0	-1	-1	x	2	0
CCCc1cc(=O)oc2cc(O[C@@H]3O[C@H](CO)[C@@H](O)[C@H](O)[C@H]3O)ccc12	0	-2	-1	1	-1	0
CC(=O)Nc1cc2c(cc1Cl)-c1ccccc1C2O (stereo not given)	3	5.9*	0	4	-3	-1
Cc1cccc(NC(=O)CCSc2ccccc2)c1C	1	0	-1	x	52*	0
CC(=O)N/C(=C\c1ccccc1)C(=O)OCC(=O)NC1CCCC1	2	6.4*	0	x	-1	0
COc1ccc(CNC(=O)Nc2cccs2)cc1OC	1	1	-2	-6	x	0
O=C(Nc1nc2ccc(F)cc2s1)C1=NN(c2ccccc2)C(=O)CC1	2	4	0	31	4	1
COc1ccc2nc(NC(=O)CCNC(=O)c3ccco3)sc2c1	8	5	-1	45*	42*	2
SMILES	hgDAF-12 ag	hcDAF-12 act	ssDAF-12 act	esBAF inh	Wnt bcat act	DAX1 inh
C[C@H](CO)N1C[C@H](C)[C@H](CN(C)C(=O)Nc2cccc3ccccc23)Oc2c(NS(=O)(=O)c3cccs3)cccc2C1=O	x	x	x	3	x	x
COc1cc(C(=O)Nc2nc(-c3cccs3)cs2)cc(OC)c1OC	-5	-5	-2	8	4	-1
CC(=NNc1cc(C)c2ccccc2n1)c1ccccn1	-1	2	0.9*	x	-9	2
CC(=O)Nc1cc(-c2ccccc2)cn2c(-c3ccc(F)c(Cl)c3)cnc12	-1	0	-1	-1	-1	0
Cc1ccc(OCC(=O)N2CCCc3ccccc32)cc1	2	0	-1	38	x	0
Cc1ccc(S(=O)(=O)N(C)C[C@H]2Oc3ccc(NC(=O)NC(C)C)cc3C(=O)N([C@H](C)CO)C[C@@H]2C)cc1	x	x	x	-2	x	x
Cc1cc2oc(=O)cc(CN(C)Cc3ccccc3)c2cc1C	5	2	0	48*	8	1
CC[n+]1c(/C=C/c2cc([N+](=O)[O-])ccc2O)ccc2ccccc21	0	-2	-2	43*	-2	1
CC(C)COc1ccc(C(=O)Nc2ccccc2[N+](=O)[O-])cc1	7	4	-1	x	80*	1
O=C(OC1CCCCC1)c1ccc(NC(=O)c2ccco2)cc1	2	-2	-1	60*	-3	0
CCN(CC)C(=O)c1cc2sc3ccccc3c2s1	12*	1	-1	80*	x	1
O=C(N/N=C/c1ccc2ncccc2c1)c1ccco1	8	5	1	x	8	4.2*
Cc1ccc(C2=CC(c3cccs3)n3nnnc3N2)cc1 (stereo not given)	2	4	1.0*	30	x	0
Cc1cc2c(c(=O)n1C)C(Cc1ccccc1)C(C#N)=C(N)O2 (stereo not given)	0	-1	-1	50*	3	0
C[C@H]1CN([C@@H](C)CO)C(=O)c2cc(-c3cccc(C#N)c3)cnc2O[C@H]1CN(C)C(=O)c1cnccn1	x	x	x	-7	x	x
C[C@@H]1CN([C@@H](C)CO)C(=O)c2cccc(NS(=O)(=O)c3ccc(Cl)cc3)c2O[C@H]1CN(C)C(=O)Nc1ccccc1	x	x	x	-2	x	x
C[C@@H]1CN([C@H](C)CO)C(=O)Cc2cc(NS(=O)(=O)c3ccc(F)cc3)ccc2O[C@@H]1CN(C)C	x	x	x	-4	x	x
O=c1[nH]c2ccc(Br)cc2o1	-4	-1	0	4	1	-1
O=C(c1cnn(C(=O)c2ccccc2)c1)c1ccccc1O	9	-2	0	8	x	1
CCC(=O)Nc1ccc2c(c1)C(=O)N(C)C[C@H](OC)[C@H](C)CN(Cc1cncnc1)[C@H](C)CO2	x	x	x	-1	x	x
O=C(O)c1ccc(Nc2nc(-c3ccc([N+](=O)[O-])cc3)nc3ccccc23)cc1	1	5.6*	-1	-1	-2	1
C[C@H]1CCCCO[C@@H](CN(C)Cc2ccccc2)[C@@H](C)CN([C@@H](C)CO)C(=O)c2cc(NC(=O)Nc3cccc4ccccc34)ccc2O1	x	x	x	-7	x	x

Screens deposited in PubChem by several laboratories.
